Assay outcomes: PubChem, National Center for Advancing Translational Sciences (NCATS)
TRHR ag – qHTS for Small Molecule Agonists and Allosteric Enhancers of Human TRH Receptor: Primary Screen for Agonists; Thyrotropin-releasing hormone receptor (Homo sapiens), P34981; TRHR cells, calcium flux fluo-8, FDSS agonist mode; activation, % at 2 µM; actives 0.18% (n = 360,000); AID 493084, 2011; note: 0% is about no effect
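TRHR-expressing cells, plated overnight in medium with 10% serum, were loaded with fluo-8 calcium dye at room temperature. After a 10 s baseline, library compound was pin-added and calcium release was recorded kinetically (ex 480/em 530) as agonist response.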
D1 ag – Allosteric Agonists of the Human D1 Dopamine Receptor: qHTS; HEK293 T-REx D1 cells, calcium flux, agonist mode; activation, % at 2 µM; AID 504660, 2011; actives 1% (n = 360,000); D(1A) dopamine receptor (Homo sapiens), P21728; note: 0% is about no effect
Target sequence (P21728 whole entry, looked up): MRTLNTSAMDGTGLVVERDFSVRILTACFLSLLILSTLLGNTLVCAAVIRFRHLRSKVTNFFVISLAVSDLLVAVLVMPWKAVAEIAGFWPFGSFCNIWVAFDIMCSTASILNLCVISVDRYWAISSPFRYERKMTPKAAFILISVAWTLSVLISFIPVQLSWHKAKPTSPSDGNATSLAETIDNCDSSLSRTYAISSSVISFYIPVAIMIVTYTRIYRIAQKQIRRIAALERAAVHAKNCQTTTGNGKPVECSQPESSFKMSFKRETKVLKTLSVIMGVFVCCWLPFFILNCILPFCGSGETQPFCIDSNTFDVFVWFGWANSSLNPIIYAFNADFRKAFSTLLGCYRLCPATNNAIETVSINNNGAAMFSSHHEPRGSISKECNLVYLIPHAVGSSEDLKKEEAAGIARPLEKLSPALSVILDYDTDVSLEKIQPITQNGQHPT
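Agonism was scored from calcium flux recorded over 180 s (1 read/s) after pintool compound addition, following a 10-cycle baseline. Cells were inducible force-coupled HEK293 TREx D1, plated overnight at 30 C and loaded with no-wash calcium dye.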
D1 antagonist – Antagonist of Human D 1 Dopamine Receptor: qHTS | D(1A) dopamine receptor (Homo sapiens), P21728 | HEK293 TREx D1 cells, calcium flux, dopamine EC80; active compounds read low | activity change, negative = inhibition, % at 10 µM | actives 3.2% (n = 360,000); in the data active = activity change below about -30%; note: % is set by controls: 0 for no effect and ±100 for the full control effect
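Allosteric or orthosteric antagonism assessed as attenuation of the calcium response to EC80 dopamine, added 180 s after compound, in induced HEK293 Trex D1 cells loaded with no-wash calcium dye.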
TRHR PAM – qHTS for Small Molecule Agonists and Allosteric Enhancers of Human TRH Receptor: Primary Screen for Enhancers; Thyrotropin-releasing hormone receptor (Homo sapiens), P34981; TRHR cells, fluo-8 calcium fluorescence, EC20 TRH enhancement; enhancement, % at 2 µM; actives 0.66% (n = 360,000); AID 493056, 2011; in the data active = enhancement above about 30%; note: 0% is about no effect
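TRHR-expressing cells loaded with fluo-8 calcium dye were read kinetically (ex 480/em 530) during compound addition, then stimulated with an EC20 of TRH (10 nM final). Enhancement of the Gq-mediated intracellular calcium response was scored.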
D1 PAM – Potentiators of Human D1 Dopamine Receptor: qHTS. D(1A) dopamine receptor (Homo sapiens), P21728. actives 0.036% (n = 360,000). potentiation, % at 10 µM. AID 504651, 2011. HEK293 TREx D1 cells, calcium flux, dopamine EC20 potentiation; in the data active = potentiation above about 30%; note: 0% is about no effect
* = called active by the depositor; . = no result shown; ! = not active in a repeat. Only some compounds are listed: those with a hit (about 4.6% of all), similar ones and a draw of the others. Cut-off read from the data, not from the text of the source, unless noted: active = activation above about 30%; inactive = the rest.

SMILES	TRHR ag	D1 ag	D1 antagonist	TRHR PAM	D1 PAM
Cc1ccc(Cl)cc1N1CCN(C(=O)c2cc3c(=O)n(C)c4ccccc4c3s2)CC1	0	0	-9	-2	0
CN(c1ccc(OCc2ccc([N+](=O)[O-])cc2)cc1)S(=O)(=O)c1ccccc1	2	22	-11	-4	.
O=S(=O)(NCc1ccccc1)c1ccc(-c2cnc(C3CC3)o2)cc1	0	9	-38*!	2	-5
O=C(NCCN1CCN(c2cccc(Cl)c2)CC1)C1COc2ccccc2C1 (stereo not given)	0	8	-86*	23	-5
CCOC(=O)N1CCN(C(=O)c2c[nH]c3ccc(S(=O)(=O)N(C)c4ccc(OCC)cc4)cc3c2=O)CC1	0	2	-89*	24	-19
Nc1nonc1-c1nc2ccccc2n1Cc1c(Cl)cccc1Cl	0	2	7	-8	2
COc1ccc(C(=O)c2sc3nc(C)cc(-c4cccs4)c3c2N)cc1OC	21	82*	31	-12	0
O=C(Nc1ccc(Br)cc1)c1ccc(Cl)c(S(=O)(=O)N2CCCCCC2)c1	2	4	-19	-9	1
COc1cc(C(=O)Nc2ccccc2SCc2cc(=O)n3nc(C)sc3n2)cc(OC)c1OC	-1	4	-50*	-4	-5
N#C/C(=C(\O)c1cc(Cl)sc1Cl)c1nc2ccccc2[nH]1	-1	35*	-19	4	-7
CN(c1ccccc1)S(=O)(=O)c1cccc(NC(=O)CCNC(=O)c2ccc(Cl)cc2)c1	0	4	-19	-2	-3
CNS(=O)(=O)c1cc(Nc2ncnc3sccc23)ccc1C	0	3	-2	2	-9
O=[N+]([O-])c1cc(-c2nc(-c3ccccc3)no2)ccc1NC1CCCCC1	0	1	10	14	3
CCN(CC)c1ccc(NC(=O)C2CCN(S(=O)(=O)c3c(C)noc3/C=C/c3ccccc3F)CC2)c(C)c1	0	1	13	0	2
COc1ccc(CNC(=O)c2oc3c(c2C)-c2nn(Cc4ccc(Cl)cc4)cc2CC3)cc1	0	-1	-10	0	3
C/C(N)=C(/C#N)C(=O)COC(=O)c1cccc2ccccc12	1	3	-34*	1	-10
Cc1ccc(NC(=O)CN2C(=O)NC(C)(c3ccc(Cl)cc3)C2=O)cc1 (stereo not given)	3	16	-12	12	-3
CC(C)CC(C(=O)NC(=O)NCc1ccccc1)N1C(=O)c2ccccc2C1=O (stereo not given)	0	2	-79*	-1	-9
CCN(CC)c1ccc(-n2c(C)cc(C=O)c2C)cc1	0	3	-32*	-9	1
Cc1ccc(NC(=S)NCc2ccc3c(c2)OCO3)cc1C	1	9	0	-5	6
COc1ccc(N(CC(=O)N2CCN(c3ccc(F)cc3)CC2)S(=O)(=O)c2c(C)nn(C)c2C)cc1	0	-2	-3	-3	0
CCCCN(c1ccccc1)c1ncnc2c1cnn2-c1ccc(Cl)cc1	0	1	12	12	1
COC(=O)c1ccc(COc2cc(O)c3c(c2)OC(C)(C)CC3=O)cc1	0	18	-35*	3	6
COc1ccc(NC(=O)NC2CCCc3ccccc32)cc1 (stereo not given)	1	2	-43*	-4	-9
CC1=CC(C)(C)N(C(=O)c2ccccc2)c2ccc(C)cc21	8	57*	-13	-3	-2
CC(C)NC(=O)CSc1nnc(-c2ccco2)n1N	0	-2	-67*	-8	-7
Cc1cccc(NC(=O)c2sc3nc4c(cc3c2N)CN(C(C)C)CC4)c1	1	7	4	3	0
